Eleven molecules from the supplement of paper PMC9950053 can be followed below.

Counter-ions that a name gives are not always drawn.

This experiment relates to Danio rerio larvae (5 dpf). Description: combined optomotor response (time in upper well half, down vs up moving lines, periods 7-14) minus DMSO control (percentage points); higher = stronger optomotor response than DMSO larvae. To be noted: 10 µM; exposure time: 3 h pre-incubation + 3 h imaging.
In the case of `C=C1C[C@@H]2[C@H](CC[C@]3(C)C(=O)CC[C@@H]23)[C@@]2(C)C=CC(=O)C=C12` [Exemestane], the combined optomotor response came out at 3.71.
The figure for `CC(O)(CS(=O)(=O)c1ccc(F)cc1)C(=O)Nc1ccc(C#N)c(C(F)(F)F)c1` (stereo unspecified) [Bicalutamide] is 0.551; for `O=c1[nH]c2ccccc2n1C1CCN(CCCC(c2ccc(F)cc2)c2ccc(F)cc2)CC1` [Pimozide] it is -11; for `CC[C@@H](C(N)=O)N1CCCC1=O` [Levetiracetam] it is 7.27.
The figure for `CN1C[C@H](C(=O)N[C@]2(C)O[C@@]3(O)[C@@H]4CCCN4C(=O)[C@H](Cc4ccccc4)N3C2=O)C[C@@H]2c3cccc4[nH]cc(c34)C[C@H]21` [Dihydroergotamine mesylate] is 13.2; for `C=CCN1C[C@H](C(=O)N(CCCN(C)C)C(=O)NCC)C[C@@H]2c3cccc4[nH]cc(c34)C[C@H]21` [Cabergoline] it is -6.92.
Next, `CC(C)C[C@H]1C(=O)N2CCC[C@H]2[C@]2(O)O[C@](NC(=O)[C@@H]3C=C4c5cccc6[nH]c(Br)c(c56)C[C@H]4N(C)C3)(C(C)C)C(=O)N12` [Bromocriptine mesylate]: -10.1; `COc1cc2c(cc1OC)C1CC(=O)C(CC(C)C)CN1CC2` (stereo unspecified) [Tetrabenazine]: -0.321.
In the case of `CCN(C)C(=O)Oc1cccc([C@H](C)N(C)C)c1` [Rivastigmine tartrate], the combined optomotor response came out at 4.19.
Next, `Cc1cccc([C@H](C)c2c[nH]cn2)c1C` [Dexmedetomidine hydrochloride]: -11.4.
Next, `N[C@@H]1C[C@H]1c1ccccc1` [Tranylcypromine hydrochloride]: 9.38.
